{"source": "PubChem BioAssay (Tox21)", "note": "Records with an inconclusive call do not appear. Unmarked numbers belong to inactive results. Calls of active or inactive are those of the source. Calls come from the whole dose curve; as a rule, active = well fitted activation curve with a large enough effect in the repeat runs; inconclusive = weak or mixed curves; inactive = no such curve, though single readings can be large or run the other way. % is set by controls: 0 for no effect and ±100 for the full control effect; potency is the fitted concentration of half-maximal effect."}
{"molecular_target": "Nuclear receptor subfamily 1 group I member 2 (Homo sapiens) (UniProt O75469)", "assay": "CYP3A4 induction through human pregnane X receptor (PXR) by small molecules, qHTS assay (AID 1346984); note: nearly all actives have a fitted effect of over 40% in size", "details": "DPX-2 HepG2 PXR, CYP3A4-luciferin luminescence, 24 h; series mostly up to 46.1 µM; activation: at the top concentration", "excerpt": "National Center for Advancing Translational Sciences [NCATS]\nNIH Chemical Genomics Center [NCGC]\nU.S. Environmental Protection Agency [EPA]\nNational Institutes of Environmental Health Sciences [NIEHS]\nNational Toxicology Program [NTP]\nThe Pregnane X receptor (PXR), a ligand activated nuclear receptor plays a critical role in the regulation of genes involved in drug metabolism and transporters. Activation of PXR is responsible for unwanted adverse drug reactions. PXR binds xenobiotics and when compounds interact with PXR enhances the expression of CYP3A genes. Identifying the compounds with the potential for PXR activation and CYP3A4 induction can be of importance in improving the efficacy of drugs with less toxicity and avoiding drug-drug interactions.\nDPX-2 (Puracyp, Inc.) cell lines, used for screening against human PXR activation has HepG2 cells co-transfected with a PXR response element and a luciferase construct containing CYP3A4 promoter. Increase in luciferase activity can be used to identify the compounds that cause the induction of CYP3A4.\nDPX-2 cells were dispensed at 2,000 cells per well in 5uL of assay medium into white, solid-bottom 1536-well plates using a Multidrop Combi dispenser (Thermo Scientific). The assay plates were incubated at 37C for 5hr before transferring 23nL of test compounds dissolved in DMSO and positive control via Pintool station (Wako). The assay plates were incubated at 37C for 24hr. After 24hr compound treatment, 1uL of 3uM (final concentration) P450 substrate (P450-Glo CYP3A4 screening system with Luciferin-IPA, Promega) was added by a Flying Reagent Dispenser (FRD, Aurora Discovery). The assay plates were incubated for 3hr at 37C. Then 5ul One-Glo assay reagent (Promega) was added to each plate by an FRD and following 30 min incubation at room temperature, luciferase activity was quantified on a ViewLux plate reader (Perkin Elmer)."}
{"smiles": "Nc1ccc(C(=O)Oc2ccccc2)c(O)c1", "activation": "-1.46%"}
{"smiles": "COc1ccc(C(=O)c2ccc(C)cc2)c(O)c1", "activation": "-9.52%"}
{"smiles": "Cc1c(Nc2ncccc2C(=O)O)cccc1C(F)(F)F", "activation": "-1.51% [at 20.6 µM]"}
{"smiles": "Clc1cccc(C(c2ccc3nc[nH]c3c2)n2ccnc2)c1", "note": "(configuration not stated)", "activation": "-17.2%"}
{"smiles": "CCOC(C)OCC", "activation": "-4.89%"}
{"smiles": "Cc1ccc(S(=O)(=O)NC(=O)NC2CCCC2)cc1", "activation": "-6.53%"}
{"smiles": "O=C1c2ccccc2C(=O)c2c1ccc(O)c2O", "Potency": "14.1 µM (active)"}
{"smiles": "C/C(=C(\\CCO)SS/C(CCO)=C(\\C)N(C=O)Cc1cnc(C)nc1N)N(C=O)Cc1cnc(C)nc1N", "activation": "2.02%"}
{"smiles": "CC(C)(C)NCC(O)COc1ccc(NC(=O)NC2CCCCC2)cc1", "note": "(configuration not stated)", "activation": "7.82%"}
{"smiles": "Cc1cccc(C)c1NC(=O)CN1CCCC1", "activation": "-7.72%"}
{"smiles": "C/C=C1\\[C@H]2C=C(C)C[C@]1(N)c1ccc(=O)[nH]c1C2", "activation": "19.7%"}
{"smiles": "CC[C@H](NC(C)C)[C@H](O)c1ccc(O)c2[nH]c(=O)ccc12", "activation": "-12.7%"}
{"smiles": "COc1ccc(CN(CCN(C)C)c2ncccn2)cc1", "activation": "1.35%"}
{"smiles": "COc1cc(C)c(Cc2cnc(N)nc2N)cc1OC", "activation": "-3.17%"}
{"smiles": "CCCCCCCCCCCCSCCOCCO", "activation": "-15%"}
{"smiles": "C[C@@H](O)[C@H]1C(=O)N2C(C(=O)O)=C(S[C@@H]3CN[C@H](CNS(N)(=O)=O)C3)[C@H](C)[C@H]12", "activation": "-5.52%"}
{"smiles": "CCCCCCCCCCCCCCCCN", "activation": "-5.44%"}
{"smiles": "CCN(CCCCOC(=O)c1ccc(OC)c(OC)c1)C(C)Cc1ccc(OC)cc1", "note": "(configuration not stated)", "activation": "3.33% [at 20.6 µM]"}
{"smiles": "O=C(OC1C[C@H]2CC[C@@H](C1)[N+]21CCCC1)C(O)(c1ccccc1)c1ccccc1", "note": "(some centres not stated)", "activation": "-0.293%"}
{"smiles": "C[C@]12CCC(=O)C=C1[C@@H]1C[C@@H]1[C@H]1[C@@H]3[C@@H]4C[C@@H]4[C@@]4(CCC(=O)O4)[C@@]3(C)CC[C@@H]12", "Potency": "11.2 µM (active)"}
{"smiles": "CC(C)(Cc1c[nH]c2ccccc12)NCC(O)COc1ccccc1C#N", "note": "(configuration not stated)", "Potency": "12.6 µM (active)"}
{"smiles": "NC(=O)c1cc[n+](CC2=C(C(=O)[O-])N3C(=O)[C@@H](NC(=O)Cc4cccs4)[C@H]3SC2)cc1", "activation": "-1.46% [at 20.6 µM]"}
{"smiles": "CC1=C(C)C(=O)C(C(CCCCCC(=O)O)c2ccccc2)=C(C)C1=O", "note": "(configuration not stated)", "Potency": "10 µM (active)"}
{"smiles": "CC(=O)OCC(=O)[C@@]1(O)CC[C@H]2[C@@H]3CCC4=CC(=O)C=C[C@]4(C)[C@@]3(F)[C@@H](O)C[C@@]21C", "Potency": "0.631 µM (active)"}
{"smiles": "CC1=CC(=C(c2ccc(N)cc2)c2ccc(N)cc2)C=CC1=N", "activation": "-21.5%"}
{"smiles": "CC(COc1ccccc1)NC(C)C(O)c1ccc(O)cc1", "note": "(configuration not stated)", "activation": "-7.61% [at 20.6 µM]"}
{"smiles": "CC(C)C[C@H](NC(=O)[C@H](Cc1ccccc1)NC(=O)c1cnccn1)B(O)O", "Potency": "inactive"}
